# A number with no mark means an inactive call.
# How the values were obtained:
# Assay in all cases: log2 ratio of Biotin-Ahx-Ub-VS probe labelling (fragment/DMSO); higher = less target engagement (more negative = stronger competition), active = hit call of the paper (q ≤ 0.05, log2 ratio ≤ -1)
# Conditions in all cases: compound concentration: 200 uM; treatment time: 3 h
# ALG13 = target: T1, ALG13 (UniProt Q9NP73)
# T1 sequence (whole entry): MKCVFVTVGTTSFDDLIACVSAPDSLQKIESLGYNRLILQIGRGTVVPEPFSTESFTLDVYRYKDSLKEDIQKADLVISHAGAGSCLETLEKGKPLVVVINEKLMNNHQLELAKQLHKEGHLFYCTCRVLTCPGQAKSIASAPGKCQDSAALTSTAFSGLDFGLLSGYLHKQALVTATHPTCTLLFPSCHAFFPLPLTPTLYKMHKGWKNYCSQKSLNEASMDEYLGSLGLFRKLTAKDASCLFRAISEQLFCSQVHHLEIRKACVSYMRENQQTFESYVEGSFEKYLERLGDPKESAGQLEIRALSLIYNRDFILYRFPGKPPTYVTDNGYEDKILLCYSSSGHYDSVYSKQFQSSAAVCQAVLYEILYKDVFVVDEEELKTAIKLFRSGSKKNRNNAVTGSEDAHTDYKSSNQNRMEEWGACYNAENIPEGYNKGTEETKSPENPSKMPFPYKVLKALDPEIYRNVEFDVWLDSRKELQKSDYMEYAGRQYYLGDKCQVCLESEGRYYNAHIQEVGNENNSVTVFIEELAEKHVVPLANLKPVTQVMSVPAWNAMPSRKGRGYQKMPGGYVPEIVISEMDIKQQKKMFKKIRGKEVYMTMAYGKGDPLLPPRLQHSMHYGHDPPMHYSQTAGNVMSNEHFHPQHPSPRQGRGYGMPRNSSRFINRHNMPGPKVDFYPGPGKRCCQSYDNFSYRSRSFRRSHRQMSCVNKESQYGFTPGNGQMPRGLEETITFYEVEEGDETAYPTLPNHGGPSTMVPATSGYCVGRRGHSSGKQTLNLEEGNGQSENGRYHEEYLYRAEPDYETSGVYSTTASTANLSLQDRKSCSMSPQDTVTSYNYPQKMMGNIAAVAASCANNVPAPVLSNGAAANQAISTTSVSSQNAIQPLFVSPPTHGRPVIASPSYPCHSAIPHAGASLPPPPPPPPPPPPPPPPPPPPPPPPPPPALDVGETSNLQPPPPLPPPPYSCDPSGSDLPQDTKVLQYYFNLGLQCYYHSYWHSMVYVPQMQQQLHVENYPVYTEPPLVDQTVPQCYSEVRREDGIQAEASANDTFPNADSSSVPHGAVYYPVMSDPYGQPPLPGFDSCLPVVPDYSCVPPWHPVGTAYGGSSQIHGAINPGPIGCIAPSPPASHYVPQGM
# Method in brief: (§1)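 The table lists average log2 ratios of fragment over vehicle, from an unpaired t-test on global-median-normalised Spectronaut label-free quantities. Proteins with ≥2 unique peptides were used. Samples were HEK293T lysate (495 µg) treated in triplicate with fragment at 200 µM or vehicle for 3 h, then with Biotin-Ahx-Ub-VS (0.5 µM final) for 1 h, with labelled DUBs NeutrAvidin-enriched and run by diaPASEF LC-MS/MS.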
# ATXN3 = ATXN3 (UniProt P54252)
# Chain of ATXN3 (P54252 whole entry): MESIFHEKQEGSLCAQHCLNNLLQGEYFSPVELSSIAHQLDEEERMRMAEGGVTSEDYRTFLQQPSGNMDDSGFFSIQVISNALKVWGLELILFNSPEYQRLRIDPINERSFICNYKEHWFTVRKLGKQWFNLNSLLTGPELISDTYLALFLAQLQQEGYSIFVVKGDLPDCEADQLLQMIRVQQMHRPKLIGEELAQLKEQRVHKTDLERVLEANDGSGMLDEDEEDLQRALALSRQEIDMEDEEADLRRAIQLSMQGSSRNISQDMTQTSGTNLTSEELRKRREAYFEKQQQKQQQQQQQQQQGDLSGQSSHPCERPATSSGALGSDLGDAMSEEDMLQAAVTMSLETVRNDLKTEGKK
# Method in brief: as §1
# BAP1 = target: T2, BAP1 (UniProt Q92560)
# T2 sequence (whole entry): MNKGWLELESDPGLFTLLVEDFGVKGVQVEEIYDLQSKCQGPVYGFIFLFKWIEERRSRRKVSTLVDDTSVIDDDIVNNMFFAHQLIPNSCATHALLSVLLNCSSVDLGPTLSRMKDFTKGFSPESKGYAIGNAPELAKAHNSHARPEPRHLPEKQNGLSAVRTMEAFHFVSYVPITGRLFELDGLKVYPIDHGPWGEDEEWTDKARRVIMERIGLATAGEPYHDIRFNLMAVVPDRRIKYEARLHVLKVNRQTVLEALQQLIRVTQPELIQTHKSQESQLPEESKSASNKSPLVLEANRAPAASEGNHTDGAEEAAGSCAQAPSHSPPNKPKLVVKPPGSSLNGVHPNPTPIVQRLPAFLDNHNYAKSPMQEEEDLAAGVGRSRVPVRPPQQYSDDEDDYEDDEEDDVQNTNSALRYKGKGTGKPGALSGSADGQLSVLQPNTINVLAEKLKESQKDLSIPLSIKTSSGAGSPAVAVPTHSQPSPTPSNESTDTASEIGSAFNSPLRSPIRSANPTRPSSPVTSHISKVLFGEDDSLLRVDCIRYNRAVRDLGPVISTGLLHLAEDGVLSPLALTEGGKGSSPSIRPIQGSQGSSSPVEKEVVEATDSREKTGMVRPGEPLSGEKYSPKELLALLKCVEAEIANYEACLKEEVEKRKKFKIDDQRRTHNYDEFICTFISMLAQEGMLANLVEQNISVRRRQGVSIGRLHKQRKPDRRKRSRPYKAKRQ
# Method in brief: as §1
# EIF3F = EIF3F (UniProt O00303)
# Chain of EIF3F (O00303 whole entry): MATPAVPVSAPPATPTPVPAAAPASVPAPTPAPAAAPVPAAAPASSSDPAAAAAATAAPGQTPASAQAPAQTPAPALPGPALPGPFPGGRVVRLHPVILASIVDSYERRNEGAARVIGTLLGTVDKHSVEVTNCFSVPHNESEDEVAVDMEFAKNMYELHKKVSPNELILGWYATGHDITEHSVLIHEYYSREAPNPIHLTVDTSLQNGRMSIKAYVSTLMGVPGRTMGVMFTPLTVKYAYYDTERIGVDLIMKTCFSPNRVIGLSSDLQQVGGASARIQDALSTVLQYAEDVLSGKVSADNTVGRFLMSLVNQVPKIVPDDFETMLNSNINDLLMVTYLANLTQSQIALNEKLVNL
# Method in brief: as §1
# EIF3H = EIF3H (UniProt O15372)
# Chain of EIF3H (O15372 whole entry): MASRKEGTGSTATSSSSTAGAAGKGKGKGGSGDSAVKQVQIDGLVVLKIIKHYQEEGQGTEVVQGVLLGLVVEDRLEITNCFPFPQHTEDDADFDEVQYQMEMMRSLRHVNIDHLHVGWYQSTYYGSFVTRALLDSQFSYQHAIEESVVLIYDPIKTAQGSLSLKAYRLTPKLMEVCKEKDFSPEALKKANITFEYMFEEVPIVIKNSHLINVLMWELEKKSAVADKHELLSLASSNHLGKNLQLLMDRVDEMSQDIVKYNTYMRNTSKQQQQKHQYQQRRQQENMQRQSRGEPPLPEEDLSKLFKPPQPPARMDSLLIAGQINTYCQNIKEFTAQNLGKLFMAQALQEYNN
# Method in brief: as §1
# FAM105A = target: T3, FAM105A (UniProt Q9NUU6)
# T3 sequence (whole entry): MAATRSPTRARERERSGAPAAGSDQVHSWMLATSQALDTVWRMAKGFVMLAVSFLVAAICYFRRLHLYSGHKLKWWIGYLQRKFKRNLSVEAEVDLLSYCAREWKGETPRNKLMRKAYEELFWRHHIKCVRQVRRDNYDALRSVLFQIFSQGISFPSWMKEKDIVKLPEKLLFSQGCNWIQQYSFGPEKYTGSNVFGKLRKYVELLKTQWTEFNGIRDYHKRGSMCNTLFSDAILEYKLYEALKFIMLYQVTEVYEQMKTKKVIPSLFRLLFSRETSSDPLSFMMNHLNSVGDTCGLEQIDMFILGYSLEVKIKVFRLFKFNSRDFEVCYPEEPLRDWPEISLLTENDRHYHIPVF
# Method in brief: as §1
# OTUB1 = OTUB1 (UniProt Q96FW1)
# Chain of OTUB1 (Q96FW1 whole entry): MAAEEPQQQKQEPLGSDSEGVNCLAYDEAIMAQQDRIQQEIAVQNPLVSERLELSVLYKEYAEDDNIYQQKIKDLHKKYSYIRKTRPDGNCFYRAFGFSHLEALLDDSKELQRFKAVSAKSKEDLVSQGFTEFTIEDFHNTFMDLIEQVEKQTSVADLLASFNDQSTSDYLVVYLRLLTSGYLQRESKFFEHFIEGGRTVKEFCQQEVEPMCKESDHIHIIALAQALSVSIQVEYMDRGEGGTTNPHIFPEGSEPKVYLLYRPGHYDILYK
# Method in brief: as §1
# OTUD4 = target: T4, OTUD4 (UniProt Q01804)
# T4 sequence (whole entry): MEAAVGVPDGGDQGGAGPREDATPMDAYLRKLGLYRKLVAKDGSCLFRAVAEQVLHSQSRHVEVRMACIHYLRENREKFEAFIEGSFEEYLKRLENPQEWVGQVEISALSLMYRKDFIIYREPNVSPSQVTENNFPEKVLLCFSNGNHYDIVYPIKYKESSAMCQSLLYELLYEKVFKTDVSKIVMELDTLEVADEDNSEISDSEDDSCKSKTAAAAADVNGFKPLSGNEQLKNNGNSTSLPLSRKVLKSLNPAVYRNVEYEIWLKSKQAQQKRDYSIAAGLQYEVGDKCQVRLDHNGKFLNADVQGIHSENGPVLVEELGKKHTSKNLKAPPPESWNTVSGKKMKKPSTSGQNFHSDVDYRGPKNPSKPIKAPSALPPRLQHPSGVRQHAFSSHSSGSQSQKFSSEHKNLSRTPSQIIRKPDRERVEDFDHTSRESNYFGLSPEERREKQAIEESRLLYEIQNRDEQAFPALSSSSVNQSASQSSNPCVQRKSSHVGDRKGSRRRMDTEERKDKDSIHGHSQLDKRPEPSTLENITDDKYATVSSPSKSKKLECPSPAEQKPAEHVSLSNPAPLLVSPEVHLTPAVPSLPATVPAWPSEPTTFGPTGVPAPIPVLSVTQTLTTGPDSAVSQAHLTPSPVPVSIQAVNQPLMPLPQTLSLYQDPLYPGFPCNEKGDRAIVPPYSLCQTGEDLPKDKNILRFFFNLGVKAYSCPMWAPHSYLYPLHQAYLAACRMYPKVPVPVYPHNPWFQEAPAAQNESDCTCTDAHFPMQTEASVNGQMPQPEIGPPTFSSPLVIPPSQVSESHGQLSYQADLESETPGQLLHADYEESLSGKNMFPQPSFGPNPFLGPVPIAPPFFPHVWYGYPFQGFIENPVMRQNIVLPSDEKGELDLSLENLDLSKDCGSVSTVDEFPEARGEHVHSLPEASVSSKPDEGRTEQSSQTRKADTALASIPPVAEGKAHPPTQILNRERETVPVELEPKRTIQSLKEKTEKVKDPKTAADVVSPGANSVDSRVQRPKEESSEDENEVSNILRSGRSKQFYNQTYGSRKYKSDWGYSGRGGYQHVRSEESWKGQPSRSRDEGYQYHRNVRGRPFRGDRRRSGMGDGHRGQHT
# Method in brief: as §1
# OTUD5 = target: T5, OTUD5 (UniProt Q96G74)
# T5 sequence (whole entry): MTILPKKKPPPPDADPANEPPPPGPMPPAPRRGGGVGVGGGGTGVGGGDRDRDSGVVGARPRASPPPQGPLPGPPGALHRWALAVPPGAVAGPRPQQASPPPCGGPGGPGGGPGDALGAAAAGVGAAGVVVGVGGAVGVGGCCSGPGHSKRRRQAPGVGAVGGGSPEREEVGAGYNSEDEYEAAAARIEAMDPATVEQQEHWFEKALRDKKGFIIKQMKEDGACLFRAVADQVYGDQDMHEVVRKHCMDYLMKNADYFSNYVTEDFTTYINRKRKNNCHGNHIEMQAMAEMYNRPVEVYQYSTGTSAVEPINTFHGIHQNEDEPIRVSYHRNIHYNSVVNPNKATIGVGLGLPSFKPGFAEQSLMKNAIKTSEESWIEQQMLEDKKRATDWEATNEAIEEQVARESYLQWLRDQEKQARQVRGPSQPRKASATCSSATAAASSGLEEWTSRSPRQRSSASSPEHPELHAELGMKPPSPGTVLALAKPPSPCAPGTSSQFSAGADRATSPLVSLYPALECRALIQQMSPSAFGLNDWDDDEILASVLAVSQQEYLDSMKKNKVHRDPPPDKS
# Method in brief: as §1
structure (smiles),measurement,setting,value
CN(C)C(=O)c1ccc(NC(=O)CCl)cc1,log2 ratio of Biotin-Ahx-Ub-VS probe labelling,ALG13,-0.115
same,log2 ratio of Biotin-Ahx-Ub-VS probe labelling,ATXN3,-0.241
same,log2 ratio of Biotin-Ahx-Ub-VS probe labelling,BAP1,-3.59 (active)
same,log2 ratio of Biotin-Ahx-Ub-VS probe labelling,EIF3F,0.168
same,log2 ratio of Biotin-Ahx-Ub-VS probe labelling,EIF3H,0.142
same,log2 ratio of Biotin-Ahx-Ub-VS probe labelling,FAM105A,0.105
same,log2 ratio of Biotin-Ahx-Ub-VS probe labelling,OTUB1,0.31
same,log2 ratio of Biotin-Ahx-Ub-VS probe labelling,OTUD4,-0.109
same,log2 ratio of Biotin-Ahx-Ub-VS probe labelling,OTUD5,-0.508

# Reference: the supplement of paper PMC11732987, “Enantioselective OTUD7B fragment discovery through chemoproteomics screening and high-throughput optimisation” (Communications Chemistry, 2025)
